Where “and” joins values, the source holds several entries; their conditions need not be identical. Identical values can stand only once. The panel holds about 83,000 compounds, 20% with a hit somewhere; the sample as a whole holds those more often.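 Cell lines were cultured in 96-well plates, exposed to a single compound concentration, and assessed for percent growth 48 hours later.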 Calls of active or inactive are those of the source. How the source made its calls: active means growth percent below 10; inactive means the rest.
Tested on: SNB-75 CNS
Test: NCI-60 one-dose screen, 48 h (100 = growth as untreated, 0 = no growth, -100 = all killed)
Details: 10 µM

**Q.** How did the growth turn out when `COc1ccccc1[As]=[As]c1ccccc1OC` (stereo not drawn) was run?
**A.** -91.8% (active)

**Q.** `O=S(=O)(F)c1ccc(Cl)cc1` was tested. Which growth did it give?
**A.** 92.9% (inactive)

**Q.** For `C/C1=C\[C@H](C)C[C@H](C)OC(=O)C[C@H](c2ccc(O)cc2)NC(=O)[C@@H](Cc2c(Br)[nH]c3ccccc23)N(C)C(=O)[C@H](C)NC(=O)[C@@H](C)C1`, which growth is on record?
**A.** -76.4% (active)

**Q.** With `CC1CCC2(OC1)OC1C(O)C3C4CCC5CC(OC6OC(CO)C(OC7OC(CO)C(O)C(OC8OCC(O)C(O)C8O)C7OC7OC(CO)C(O)C(OC8OC(CO)C(O)C(O)C8O)C7O)C(O)C6O)C(O)CC5(C)C4CCC3(C)C1C2C` (stereo not drawn) as the molecule, how does the growth read?
**A.** -32% (active)

**Q.** `[Cl][Hg][c]1ccc2ccccc2c1` was tested. Which growth did it give?
**A.** -85.3% (active)

**Q.** How did the growth turn out when `COc1cc(/C=C(/C)[N+](=O)[O-])ccc1O` was run?
**A.** 74.3% (inactive) and 1.18% (active)

**Q.** How did the growth turn out when `O=[N+]([O-])c1cc[n+]([O-])c2ccccc12` was run?
**A.** -82.2% (active)

**Q.** For `[O-][n+]1ccccc1S`, which growth is on record?
**A.** 56.5% (inactive)

**Q.** With `NNc1ccccc1` as the molecule, how does the growth read?
**A.** 93.2% (inactive)

**Q.** Which growth does the source give for `O=C1CCC(=O)N1SC(Cl)(Cl)Cl` here?
**A.** 92.1% (inactive)

**Q.** `Cc1cc([N+](=O)[O-])c2ccccc2[n+]1[O-]` was tested. Which growth did it give?
**A.** -63.6% (active) and -53.8% (active)

**Q.** How did the growth turn out when `CC/C(=C/c1ccc(OC)cc1)[N+](=O)[O-]` was run?
**A.** 53.9% (inactive)

**Q.** `COc1cc(/C=C\[N+](=O)[O-])ccc1O` was tested. Which growth did it give?
**A.** 93.6% (inactive) and 96.7% (inactive)

**Q.** How did the growth turn out when `Oc1c(I)cc(I)cc1I` was run?
**A.** 87.9% (inactive)

**Q.** How did the growth turn out when `COC(=O)C1C(O)C(C)C(O)C(C)/C=C\C=C(C)C(=O)Nc2c(C)c(OC(C)=O)c3c(c2O)C(=O)C(C)=C2OCOC(=C23)C(C)=CC(C)(O)C(O)C(C)C1O` (stereo not drawn) was run?
**A.** 32.4% (inactive)

**Q.** Which growth does the source give for `COC1CC2C=C(C)/C=C/C=C/C(=O)NC(c3ccccc3)C/C=C/CCC(O)CC(=O)C2=C1O` (stereo not drawn) here?
**A.** -89.9% (active)

**Q.** Which growth does the source give for `C=C1C(=O)O[C@@H]2C[C@@H](C)[C@@H]3C=CC(=O)[C@@]3(C)[C@@H](O)[C@H]12` here?
**A.** -94.8% (active)

**Q.** How did the growth turn out when `CC12OOC(c3ccccc31)c1c2ccc2ccccc12` (stereo not drawn) was run?
**A.** -20.4% (active)

**Q.** `Cn1c(O)c(N=O)c(=O)n(C)c1=O` was tested. Which growth did it give?
**A.** 99.3% (inactive) and 95.2% (inactive)

**Q.** Which growth does the source give for `CC(C)C1(NC(=O)C2CC3c4cccc5[nH]cc(c45)CC3N(C)C2)OC2(O)C3CCCN3C(=O)C(Cc3ccccc3)N2C1=O` (stereo not drawn) here?
**A.** -1.61% (active)

**Q.** How did the growth turn out when `C#CC1(O)CCC(C(C)(C)C)CC1` (stereo not drawn) was run?
**A.** 113% (inactive)

**Q.** With `O=[N+]([O-])/C=C/c1ccc(Cl)cc1[N+](=O)[O-]` as the molecule, how does the growth read?
**A.** 55.4% (inactive)

**Q.** Which growth does the source give for `COC(C(=O)C(O)C(C)O)C1Cc2cc3cc(OC4CC(OC(C)=O)C(OC5CC(O)C(OC)C(C)O5)C(C)O4)cc(O)c3c(O)c2C(=O)C1OC1CC(OC2CC(OC3CC(C)(O)C(OC(=O)C(C)C)C(C)O3)C(O)C(C)O2)C(O)C(C)O1` (stereo not drawn) here?
**A.** -74% (active)

**Q.** How did the growth turn out when `COC12c3c(C)cc(O)c4c(=O)occ(c34)C(=O)C1C13COC(=O)c4c(O)cc(C)c(c41)C(=O)C2C3OC(C)=O` (stereo not drawn) was run?
**A.** 89.6% (inactive)

**Q.** With `[Cl][Sn]([c]1ccccc1)([c]1ccccc1)[c]1ccccc1` as the molecule, how does the growth read?
**A.** -98.6% (active)

**Q.** For `C=NCC#N`, which growth is on record?
**A.** 91.4% (inactive) and 88.2% (inactive)

**Q.** How did the growth turn out when `CC(=O)[O][Hg][c]1c(C)c(C)cc(C)c1C` was run?
**A.** -81.2% (active)

**Q.** With `[Cl][Hg][c]1ccc(Cl)s1` as the molecule, how does the growth read?
**A.** 58.1% (inactive)

**Q.** With `COc1ccc(/C=C(\C)[N+](=O)[O-])cc1OC` as the molecule, how does the growth read?
**A.** 56.5% (inactive)

Tested on: SNB-19 CNS
Test: as above
Details: 10 µM

**Q.** With `COc1ccccc1[As]=[As]c1ccccc1OC` (stereo not drawn) as the molecule, how does the growth read?
**A.** -84.5% (active)

**Q.** Which growth does the source give for `O=S(=O)(F)c1ccc(Cl)cc1` here?
**A.** 101% (inactive)

**Q.** `C/C1=C\[C@H](C)C[C@H](C)OC(=O)C[C@H](c2ccc(O)cc2)NC(=O)[C@@H](Cc2c(Br)[nH]c3ccccc23)N(C)C(=O)[C@H](C)NC(=O)[C@@H](C)C1` was tested. Which growth did it give?
**A.** -21.9% (active)

**Q.** How did the growth turn out when `CC1CCC2(OC1)OC1C(O)C3C4CCC5CC(OC6OC(CO)C(OC7OC(CO)C(O)C(OC8OCC(O)C(O)C8O)C7OC7OC(CO)C(O)C(OC8OC(CO)C(O)C(O)C8O)C7O)C(O)C6O)C(O)CC5(C)C4CCC3(C)C1C2C` (stereo not drawn) was run?
**A.** -71.7% (active)

**Q.** Which growth does the source give for `[Cl][Hg][c]1ccc2ccccc2c1` here?
**A.** -62.9% (active)

**Q.** For `COc1cc(/C=C(/C)[N+](=O)[O-])ccc1O`, which growth is on record?
**A.** 81.5% (inactive) and 75.1% (inactive)

**Q.** For `O=[N+]([O-])c1cc[n+]([O-])c2ccccc12`, which growth is on record?
**A.** -17.6% (active)

**Q.** With `[O-][n+]1ccccc1S` as the molecule, how does the growth read?
**A.** 59.9% (inactive)

**Q.** For `NNc1ccccc1`, which growth is on record?
**A.** 96.7% (inactive)

**Q.** For `O=C1CCC(=O)N1SC(Cl)(Cl)Cl`, which growth is on record?
**A.** 103% (inactive)

**Q.** `Cc1cc([N+](=O)[O-])c2ccccc2[n+]1[O-]` was tested. Which growth did it give?
**A.** -4.83% (active) and -14.1% (active)

**Q.** `CC/C(=C/c1ccc(OC)cc1)[N+](=O)[O-]` was tested. Which growth did it give?
**A.** 30.1% (inactive)

**Q.** With `COc1cc(/C=C\[N+](=O)[O-])ccc1O` as the molecule, how does the growth read?
**A.** 82.6% (inactive) and 81.2% (inactive)

**Q.** How did the growth turn out when `Oc1c(I)cc(I)cc1I` was run?
**A.** 96.3% (inactive)

**Q.** How did the growth turn out when `COC(=O)C1C(O)C(C)C(O)C(C)/C=C\C=C(C)C(=O)Nc2c(C)c(OC(C)=O)c3c(c2O)C(=O)C(C)=C2OCOC(=C23)C(C)=CC(C)(O)C(O)C(C)C1O` (stereo not drawn) was run?
**A.** 99.1% (inactive)

**Q.** `COC1CC2C=C(C)/C=C/C=C/C(=O)NC(c3ccccc3)C/C=C/CCC(O)CC(=O)C2=C1O` (stereo not drawn) was tested. Which growth did it give?
**A.** -27.1% (active)

**Q.** With `C=C1C(=O)O[C@@H]2C[C@@H](C)[C@@H]3C=CC(=O)[C@@]3(C)[C@@H](O)[C@H]12` as the molecule, how does the growth read?
**A.** -63.7% (active)

**Q.** Which growth does the source give for `CC12OOC(c3ccccc31)c1c2ccc2ccccc12` (stereo not drawn) here?
**A.** 64.8% (inactive)

**Q.** `Cn1c(O)c(N=O)c(=O)n(C)c1=O` was tested. Which growth did it give?
**A.** 107% (inactive) and 98.5% (inactive)

**Q.** How did the growth turn out when `CC(C)C1(NC(=O)C2CC3c4cccc5[nH]cc(c45)CC3N(C)C2)OC2(O)C3CCCN3C(=O)C(Cc3ccccc3)N2C1=O` (stereo not drawn) was run?
**A.** 102% (inactive)

**Q.** How did the growth turn out when `C#CC1(O)CCC(C(C)(C)C)CC1` (stereo not drawn) was run?
**A.** 103% (inactive)

**Q.** Which growth does the source give for `O=[N+]([O-])/C=C/c1ccc(Cl)cc1[N+](=O)[O-]` here?
**A.** 71.8% (inactive)

**Q.** Which growth does the source give for `COC(C(=O)C(O)C(C)O)C1Cc2cc3cc(OC4CC(OC(C)=O)C(OC5CC(O)C(OC)C(C)O5)C(C)O4)cc(O)c3c(O)c2C(=O)C1OC1CC(OC2CC(OC3CC(C)(O)C(OC(=O)C(C)C)C(C)O3)C(O)C(C)O2)C(O)C(C)O1` (stereo not drawn) here?
**A.** -4.78% (active)

**Q.** With `COC12c3c(C)cc(O)c4c(=O)occ(c34)C(=O)C1C13COC(=O)c4c(O)cc(C)c(c41)C(=O)C2C3OC(C)=O` (stereo not drawn) as the molecule, how does the growth read?
**A.** 97.6% (inactive)

**Q.** How did the growth turn out when `[Cl][Sn]([c]1ccccc1)([c]1ccccc1)[c]1ccccc1` was run?
**A.** -76.5% (active)

**Q.** For `C=NCC#N`, which growth is on record?
**A.** 102% (inactive) and 108% (inactive)

**Q.** With `CC(=O)[O][Hg][c]1c(C)c(C)cc(C)c1C` as the molecule, how does the growth read?
**A.** 39.8% (inactive)

**Q.** `[Cl][Hg][c]1ccc(Cl)s1` was tested. Which growth did it give?
**A.** 75.5% (inactive)

**Q.** `COc1ccc(/C=C(\C)[N+](=O)[O-])cc1OC` was tested. Which growth did it give?
**A.** 99.8% (inactive)

— PubChem BioAssay (NCI)
